High-throughput results (PubChem BioAssay)
Most compounds without a hit are left out; they make up all but 3.2% or so of the library.
Nrf2 activator = activators of Nrf2 (ARE) signaling; Potency, µM (series often up to 46.1 µM), without a hit: at the top dose activation, actives largely listed as activators; AREc32 ARE-luciferase reporter (MCF7-derived line), luminescence, 24 h; actives 0.31% (n = 410,000); also: potency is read from the fitted curve at half-maximal effect; % of control where 0% means no effect; nearly all actives have a fitted effect of over 65% in size
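Luminescent ARE reporter assay in AREc32_Fluc cells: overnight plating at 37 deg C, 24 hr compound incubation, Steady-Glo added, 30 min RT before reading.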
p53 reactivation = re-activators of mutant p53; H1299 p53-A138V BP100-luciferase reporter, luminescence, 24 h; Potency, µM (series often up to 92.2 µM), without a hit: at the highest dose activity change, positive = activation, hits mostly activators; actives 0.063% (n = 320,000); also: potency is read from the fitted curve at half-maximal effect; % of control where 0% means no effect; nearly all actives have a fitted effect of over 45% in size
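p53-null H1299 cells stably carrying temperature-sensitive p53-A138V and a BP100-luciferase reporter were pinned with compounds (4-point, 1:5 series) and held 24 hrs at 37 deg C. Luminescence was read 10 min after detection reagent.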
IL2 activator = activates IL-2 in a cell-based reporter assay. IL-2 activation reporter assay, cell-based qHTS; stimulated with anti-CD3/CD4/CD28 beads; in transgenic mouse T cells. activation, % (series mostly up to about 46 µM). actives 0.065% (n = 360,000). AID 652025; in the data active = activation above about 50%; inconclusive = mostly about 30% to 49%; also: 0% is about no effect
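Unstimulated transgenic mouse T cells, 750 per well, received compound and, after 60 minutes, anti-CD3/anti-CD4 bead plus anti-CD28 stimulation. EGFP and DsRed were quantified after 18 hours.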
Nrf2 block = Nrf2 pathway inhibition; A549 ARE-Fluc reporter, luciferase luminescence, 18-24 h; Potency, µM (titrated, usually from 46 µM), without a hit: top-dose activity change, negative = inhibition, hits mostly inhibitors; actives 2.1% (n = 360,000); AID 504444; also: potency is read from the fitted curve at half-maximal effect; % is scaled to controls: 0 for no effect and ±100 for the full control effect; nearly all actives have a fitted effect of over 60% in size
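Nrf2 activity is the BugLite luminescence, read 15 min after reagent at room temperature, following CellTiter-Fluor cytotoxicity readout (30 min, 37C). Compound titrations were applied for 18-24 h to 5000 A549 ARE_Fluc cells/well in 5% FBS OPTI-MEM.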
BRCA1 expr act = activators of BRCA1 expression; MCF7-BRCA1-FFLuc reporter, luminescence, 48 h; response scale: scaled: vehicle 0%, 10 µM genistein 100%; Potency, µM (series often up to 46.1 µM), for the others: top-dose activation, hits mostly activators; actives 1.1% (n = 380,000); AID 624202; also: potency is read from the fitted curve at half-maximal effect; nearly all actives have a fitted effect of over 80% in size
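Cells: MCF7-BRCA1-FFLuc, 2000/well. Exposure: 48 h, 37 °C, 5% CO2. Read: luminescence, 15 min post-substrate. Controls: genistein 10 microM (maximal activation), DMSO (neutral).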
A549 tox = kills or reduces viability of A549 cells in Nrf2 counter-screen. Potency, µM (series often up to 46 µM), for the others: at the top dose activity change, negative = cytotoxicity, most hits filed as inhibitors. actives 0.16% (n = 390,000). A549 ARE-Fluc cells, CellTiter-Fluor viability, 18-24 h; also: potency is read from the fitted curve at half-maximal effect; % is scaled to controls: 0 for no effect and ±100 for the full control effect
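Cytotoxicity counterscreen: CellTiter-Fluor fluorescence was measured in A549 ARE_Fluc cells after 18-24 h of compound exposure in a concentration series. The subsequent BugLite luminescent read reports ARE-luciferase activity.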
Starred values were filed as active, the others as inactive; ? = inconclusive; · = no result shown; [ ] = another dose, or the depositor's remark. Unless noted, calls follow the shape of the dose curve; as a rule, active = well fitted curve in the direction sought with a large enough effect; inconclusive = small, poorly fitted or top-dose-only effect, or another doubt; inactive = no such curve, though single readings can be large; an effect the other way counts as inactive or inconclusive.

SMILES	Nrf2 activator	p53 reactivation	IL2 activator	Nrf2 block	BRCA1 expr act	A549 tox
COc1ccc(-c2nc3sc(CCNC(=O)c4ccccc4C)c(C)n3n2)cc1	0%	·	·	·	29%	-20%
CCOC(=O)c1cn2nc(SCc3ccccc3)nc2nc1C	4%	·	3	7%	11µM*	-9%
Cc1ccc(Nc2nc3nonc3[nH]c2=O)cc1	2%	?	-1	?	11µM*	-7%
CCOc1ccc(NS(=O)(=O)c2ccc(C(=O)N3CCN(c4ncccn4)CC3)cc2)cc1	2%	-4%	-4	16µM*	-39%	-21%
O=C(Nc1cccc(-c2csc(-c3ccccc3)n2)c1)c1cccs1	4%	4%	-3	16µM*	2%	0%
O=C1CCc2cc(S(=O)(=O)NCc3ccccc3)ccc2N1	·	·	·	3%	·	-5%
COc1ccc(-c2cc3nc(-c4ccccc4)cc(N4CCCC(O)C4)n3n2)cc1 (configuration not stated)	-4%	-2%	-1	13µM*	-83%	?
CC(C)OC(=O)NC(C)(C)COC(=O)Nc1cccc(Cl)c1	2%	1%	-3	10µM*	0%	-26%
Cc1cc(Cl)c(S(=O)(=O)N2CCN(c3ccc(F)cc3)CC2)cc1OCC(N)=O	-1%	-6%	1	?	-3%	-5%
Cc1ccc(C)c(N2CCN(S(=O)(=O)c3cc(-c4cc(C)no4)ccc3C)CC2)c1	-1%	·	·	?	·	-5%
CCn1c2c(c(=O)n3ncc(C(=O)Nc4ccc(OC(F)(F)F)cc4)c13)CN(Cc1ccc(OC)cc1)CC2	12%	·	·	·	·	-11%
CCn1c(SCC(=O)Nc2ccc3c(c2)OCO3)nnc1C1CC1	0%	-3%	0	?	-3%	3%
COC(=O)c1cccc(Nc2c3c(nc4ccccc24)CCC3)c1	0%	-2%	-6	23µM*	-79%	-27%
COc1cccc(-n2cc(C(=O)OCc3ccc(F)c(F)c3)c3ccccc3c2=O)c1	1%	·	·	·	·	7%
COc1ccccc1C(=O)NCCC(=O)Nc1ccc(S(=O)(=O)N2CC(C)CC(C)C2)cc1 (configuration not stated)	-1%	-8%	0	13µM*	-14%	-6%
Cc1ccc(C(=O)N2CCN(c3ncnc4c(C)csc34)CC2)cc1	0%	-1%	-4	?	1%	-5%
O=C(NC(=S)Nc1ccc2c(c1)OCO2)c1ccc(Cl)cc1	3%	?	-1	?	6.3µM*	-8%
CCc1cccc(NS(=O)(=O)c2ccc3c(c2)NC(=O)C(C)S3)c1 (configuration not stated)	0%	-9%	-4	16µM*	-33%	-1%
CN(C(=O)CSc1nc2ccccc2n1CC(=O)NCc1ccc(F)cc1)c1ccc(F)cc1	-2%	·	·	·	·	1%
O=C(Nc1ccc(Cc2ccncc2)cc1)c1ccc(S(=O)(=O)N2CCCC2)cc1	2%	-2%	-1	16µM*	-51%	-20%
Cc1nc2cc(NC(=O)CCS(=O)(=O)c3ccccc3)ccc2s1	0%	32µM*	-1	?	?	4%
Cc1cc(C)c2c(c1)/C(=C/C(=O)c1ccc(Br)s1)C(=O)N2	0%	1%	0	9.2µM*	3%	?
O=[N+]([O-])c1ccc(Oc2ccc(S(=O)(=O)Nc3ccccc3)cc2)cc1	3%	2%	-4	18µM*	-46%	-2%
O=C(NCc1ccccn1)Nc1ccc(Br)cc1	-1%	10%	3	?	32%	12%
COc1cc(OC)cc(-c2nnc(NC(=O)CCS(=O)(=O)c3ccccc3)o2)c1	9%	-3%	-3	-5%	-7%	-4%
SMILES	Nrf2 activator	p53 reactivation	IL2 activator	Nrf2 block	BRCA1 expr act	A549 tox
CC(C)Cn1nc(NS(=O)(=O)c2ccccc2)c2cc3ccccc3nc21	0%	-1%	-1	5%	0%[1.84 µM]	-2%
COc1ccc(-c2ccc(-c3nnn(CC(=O)N4CCOCC4)n3)cc2)cc1	1%	·	0	2%	1.4µM*	5%
O=C(Nc1nc2c(F)cc(F)cc2s1)c1ccc([N+](=O)[O-])o1	?	?	-1	15%	-26%	-2%
COc1ccc(C2CC(c3ccc(C)o3)=NN2C(C)=O)cc1 (configuration not stated)	4%	?	1	?	6.3µM*	14%
COc1ccc(NC(=O)c2ccccc2)c([N+](=O)[O-])c1	6%	9%	1	?	7.9µM*	-10%
Cc1ccc(Cl)cc1-n1ncc2c(NCCC3=CCCCC3)ncnc21	-1%	·	·	·	·	?
CCCc1nnc(NC(=O)c2cccc(OC)c2)s1	0%	17%	-1	12%	7.1µM*	-1%
O=C(OCC(=O)N1CCOCC1)c1ccccc1Cc1ccccc1	0%	?	-2	?	2µM*	-12%
C=C1C(=O)C=C[C@]2(C)C[C@@H]3OC(=O)[C@](C)(O)[C@H]3C[C@@H]12	?	-15%	-1	?	-78%	-27%
CC(=O)NC(Cc1c[nH]c2ccccc12)C(=O)Nc1ccc2c(c1)OCO2 (configuration not stated)	4%	5%	0	·	27%	-1%
Cc1cc(OC(C)C(=O)Nc2cccc(-c3nc4ccccc4o3)c2)cc(C)c1Cl (configuration not stated)	1%	·	·	9%	71%	-1%
COc1ccc(NC(=O)c2c(C)oc3ccc(O)c(CN4CCCC(C)C4)c23)cc1 (configuration not stated)	9%	·	·	2%	·	0%
COc1ccc(C2OC3=C(Nc4cc(C)c(C)cc4N3)C2=O)cc1 (configuration not stated)	3%	?	0	?	2.8µM*	-8%
COc1ccc(OCC(=O)N2CCN(c3nnc(-c4ccc(C)cc4)c4ccccc34)CC2)cc1	0%	-7%	0	?	-77%	-28%
CCC(=O)N1CCc2cc(Br)cc(S(=O)(=O)CCC(=O)N3CCN(c4cccc(C)c4)C(C)C3)c21 (configuration not stated)	7%	·	·	5%[9.27 µM]	·	?
O=C(Nc1ccc(F)c(F)c1)c1ccc(-n2cncn2)c([N+](=O)[O-])c1	2%	4%	0	10µM*	-8%	-15%
Cc1ccccc1OCC(=O)Nc1ccc(S(=O)(=O)N(Cc2ccccc2)c2ccccc2)cc1	0%	·	·	1%	·	7%
CCOc1cc(/C=N/NC(=O)CSc2nncn2C)ccc1OC(=O)c1ccc(Cl)cc1	0%	-4%	-3	21µM*	-1%	3%
